# Laboratory results from PubChem BioAssay (NCATS).
# A number with no mark means an inactive call. Records with an inconclusive call do not appear. A call without a number means that no potency is given here. The source made the active and inactive calls. Unless noted, the call rests on the fitted dose curve; in most records, active means well fitted curve in the direction sought with a large enough effect; inconclusive means small, poorly fitted or top-dose-only effect, or another doubt; inactive means no such curve, though single readings can be large; an effect the other way counts as inactive or inconclusive. Where a SMILES comes first, the peptide text is derived from it.
# How the values were obtained:
# [1] = biological target: Nucleoprotein (Lymphocytic choriomeningitis virus (strain Armstrong)) (UniProt P09992); test: qHTS for Inhibitors of the Functional Ribonucleoprotein Complex (vRNP) of Lymphocytic Choriomeningitis Arenaviruses (LCMV): LCMV Primary Screen - GLuc reporter signal (AID 1347086; calls by dose curve; further: series mostly up to about 57 µM; nearly all actives have a fitted effect of over 70% in size)
# Nucleoprotein (Lymphocytic choriomeningitis virus (strain Armstrong)), sequence (P09992 whole entry, looked up): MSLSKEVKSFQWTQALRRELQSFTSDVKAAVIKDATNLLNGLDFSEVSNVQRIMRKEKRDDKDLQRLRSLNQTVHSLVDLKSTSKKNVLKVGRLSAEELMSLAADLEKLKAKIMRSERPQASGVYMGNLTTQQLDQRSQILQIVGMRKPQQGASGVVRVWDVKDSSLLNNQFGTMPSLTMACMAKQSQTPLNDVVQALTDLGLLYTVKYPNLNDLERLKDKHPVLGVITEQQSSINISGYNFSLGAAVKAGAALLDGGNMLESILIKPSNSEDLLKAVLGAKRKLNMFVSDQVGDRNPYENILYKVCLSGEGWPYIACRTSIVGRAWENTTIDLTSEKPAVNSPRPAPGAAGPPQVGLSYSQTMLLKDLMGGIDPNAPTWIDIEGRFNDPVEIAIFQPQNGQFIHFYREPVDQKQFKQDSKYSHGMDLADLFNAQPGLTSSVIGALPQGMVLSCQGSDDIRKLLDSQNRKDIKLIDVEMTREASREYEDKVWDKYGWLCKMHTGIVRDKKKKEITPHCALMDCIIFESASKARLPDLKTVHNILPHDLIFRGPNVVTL
# [2] = biological target: Metallo-beta-lactamase type 2 (Klebsiella pneumoniae) (UniProt C7C422); test: qHTS to identify inhibitors of the New Delhi Metallo-beta-lactamase (NDM): assay validation screen against the NCATS LOPAC Collection (AID 1794843);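 further: nitrocefin turnover by NDM-1 measured as 485 nm absorbance at plateau; series mostly up to about 38 µM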
# Metallo-beta-lactamase type 2 (Klebsiella pneumoniae), sequence (C7C422 whole entry, looked up): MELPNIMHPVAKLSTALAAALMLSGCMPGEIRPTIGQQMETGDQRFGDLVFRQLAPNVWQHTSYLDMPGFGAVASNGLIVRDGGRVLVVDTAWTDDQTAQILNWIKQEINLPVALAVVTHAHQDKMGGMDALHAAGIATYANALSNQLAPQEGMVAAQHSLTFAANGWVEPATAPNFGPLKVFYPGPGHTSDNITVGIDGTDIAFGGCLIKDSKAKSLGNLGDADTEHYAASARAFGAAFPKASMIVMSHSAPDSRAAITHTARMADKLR
# Method in brief: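 Nitrocefin hydrolysis (50 uM substrate stock) by NDM-1, 2 nM final, was followed by 485 nm absorbance after compound preincubation; buffer was 50 mM HEPES pH 7.0, 1 uM ZnSO4, 0.01% Tween20.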
# [3] = tested on: Zika virus NS2B-NS3 protease; test: Primary screen GU AMC qHTS for Zika virus inhibitors (AID 1347154); further: nearly all actives have a fitted effect of over 70% in size
# Method in brief: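 Unlinked Zika NS2B hydrophilic domain–NS3 protease complex at 25 nM in 10 mM Tris-HCl pH 8.0, 0.01% Tween 20, with an AMC peptide substrate. Fluorescence change (340/450 nm) over 15 min at room temperature, normalized to controls, fitted to 4-parameter Hill.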
# [4] = biological target: Cytochrome P450 3A4 (Homo sapiens) (UniProt P08684); test: qHTS Assay for Inhibitors and Substrates of Cytochrome P450 3A4 (AID 884); further: series mostly up to about 57 µM; nearly all actives have a fitted effect of over 50% in size
# Cytochrome P450 3A4 (Homo sapiens), sequence (P08684 whole entry, looked up): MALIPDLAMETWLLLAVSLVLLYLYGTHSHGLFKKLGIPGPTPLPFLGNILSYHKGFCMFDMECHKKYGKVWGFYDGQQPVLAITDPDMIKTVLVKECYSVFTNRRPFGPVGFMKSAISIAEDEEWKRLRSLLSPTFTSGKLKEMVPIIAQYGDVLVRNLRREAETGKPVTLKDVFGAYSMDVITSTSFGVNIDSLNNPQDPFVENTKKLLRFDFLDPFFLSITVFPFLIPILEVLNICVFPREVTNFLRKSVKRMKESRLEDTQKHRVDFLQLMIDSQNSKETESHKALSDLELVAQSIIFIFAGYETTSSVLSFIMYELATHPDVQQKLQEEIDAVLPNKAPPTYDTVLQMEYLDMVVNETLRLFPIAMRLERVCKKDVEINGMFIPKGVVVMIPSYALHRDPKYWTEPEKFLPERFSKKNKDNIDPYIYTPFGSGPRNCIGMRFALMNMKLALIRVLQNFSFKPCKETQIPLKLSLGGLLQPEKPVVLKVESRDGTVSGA
# Method in brief: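 20 nM human CYP3A4 with 25 uM Luciferin-PPXE (at KM) in 200 mM KPO4, preincubated 10 min with compound; NADPH regeneration started a 60 min RT reaction. Luciferin detected by luminescence, normalized to 57 uM ketoconazole as full inhibition.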
# [5] = Confirmation and Secondary Assay for Modulators of Hemoglobin Beta Chain Splicing at IVS2 654 locus (AID 910);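 further: HeLa cells stably carrying EGFP split by mutant beta-globin IVS2-654 intron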
# Method in brief: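 HeLa cells stably expressing EGFP interrupted by β-globin IVS2-654 intron, seeded overnight in Opti-MEM/2% FCS, then treated 2 days at 37 °C. Restored splicing read as total peak GFP intensity per well by laser scanning cytometry (488 nm excitation, 500–520 nm emission); 500 nM antisense PNA as control.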
# [6] = biological target: Ubiquitin carboxyl-terminal hydrolase 1 (Homo sapiens) (UniProt O94782); test: Inhibitors of USP1/UAF1: Pilot qHTS (AID 504865);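 further: rhodamine fluorescence freed from ubiquitin-rhodamine substrate followed over time; top concentration of the series differs between compounds; nearly all actives have a fitted effect of over 35% in size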
# Ubiquitin carboxyl-terminal hydrolase 1 (Homo sapiens), sequence (O94782 whole entry, looked up): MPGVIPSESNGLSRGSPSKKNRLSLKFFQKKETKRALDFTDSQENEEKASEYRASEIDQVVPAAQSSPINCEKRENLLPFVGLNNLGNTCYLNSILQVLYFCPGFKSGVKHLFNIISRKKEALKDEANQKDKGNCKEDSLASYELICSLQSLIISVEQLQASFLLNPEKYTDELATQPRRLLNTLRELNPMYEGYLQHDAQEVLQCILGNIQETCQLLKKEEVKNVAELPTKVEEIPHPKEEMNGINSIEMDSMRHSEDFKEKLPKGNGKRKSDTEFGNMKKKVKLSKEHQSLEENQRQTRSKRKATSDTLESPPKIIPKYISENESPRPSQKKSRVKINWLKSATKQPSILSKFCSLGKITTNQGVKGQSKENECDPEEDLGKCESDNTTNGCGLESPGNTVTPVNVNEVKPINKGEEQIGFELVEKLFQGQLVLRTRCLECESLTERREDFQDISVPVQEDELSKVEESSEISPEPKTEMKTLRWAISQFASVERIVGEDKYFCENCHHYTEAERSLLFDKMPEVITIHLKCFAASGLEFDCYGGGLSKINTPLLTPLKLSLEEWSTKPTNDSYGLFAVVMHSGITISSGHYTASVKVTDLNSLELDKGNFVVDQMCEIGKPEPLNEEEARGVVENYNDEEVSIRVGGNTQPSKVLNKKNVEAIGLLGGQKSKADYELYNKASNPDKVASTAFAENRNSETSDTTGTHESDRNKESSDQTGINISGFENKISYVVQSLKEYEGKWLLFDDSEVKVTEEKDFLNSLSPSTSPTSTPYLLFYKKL
# Method in brief: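 Enzyme-free wells gave the negative control, while test wells held 1nM USP1/UAF1 preincubated with compound for 15 min at room temperature. Ub-Rho at 150nM final started the reaction, and fluorescence at 480/540 nm was recorded kinetically.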
# Furin (Homo sapiens) = Furin (Homo sapiens) (UniProt P09958); test: Furin counterscreen qHTS for Zika virus inhibitors (AID 1347149); further: nearly all actives have a fitted effect of over 70% in size; further: potency means the concentration at half of the fitted maximal effect;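 on activity change, negative = inhibition: purified recombinant full-length human furin enzyme at 5 nM; fluorescence gain from furin cutting a BOC-RVRR-AMC peptide substrate over 15 min; top concentration of the series differs between compounds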
# Furin (Homo sapiens), sequence (P09958 whole entry, looked up): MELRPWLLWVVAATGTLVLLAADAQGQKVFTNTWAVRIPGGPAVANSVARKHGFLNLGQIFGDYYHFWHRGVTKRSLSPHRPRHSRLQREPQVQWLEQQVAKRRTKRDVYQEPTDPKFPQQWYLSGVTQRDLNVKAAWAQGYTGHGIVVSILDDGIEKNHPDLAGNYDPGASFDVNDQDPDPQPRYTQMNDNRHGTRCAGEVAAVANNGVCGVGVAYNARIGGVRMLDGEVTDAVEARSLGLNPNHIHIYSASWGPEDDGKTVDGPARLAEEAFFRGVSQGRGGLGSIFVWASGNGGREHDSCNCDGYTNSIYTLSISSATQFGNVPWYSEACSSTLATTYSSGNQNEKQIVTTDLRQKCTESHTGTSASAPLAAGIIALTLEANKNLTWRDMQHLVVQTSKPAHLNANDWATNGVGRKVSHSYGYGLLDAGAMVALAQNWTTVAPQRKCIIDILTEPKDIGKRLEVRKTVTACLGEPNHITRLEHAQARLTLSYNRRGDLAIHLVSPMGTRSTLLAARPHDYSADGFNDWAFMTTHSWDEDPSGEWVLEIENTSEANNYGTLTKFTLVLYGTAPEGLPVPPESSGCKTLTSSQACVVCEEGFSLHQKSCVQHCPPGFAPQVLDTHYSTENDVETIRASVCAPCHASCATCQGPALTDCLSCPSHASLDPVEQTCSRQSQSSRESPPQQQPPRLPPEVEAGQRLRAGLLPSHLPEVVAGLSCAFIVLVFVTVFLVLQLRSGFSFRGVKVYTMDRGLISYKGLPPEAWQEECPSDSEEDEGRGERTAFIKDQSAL
# Method in brief: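 Fluorogenic cleavage of BOC-RVRR-AMC (2 microM final, Km ~15 µM) was monitored (ex 340, em 450 nm) at 37C after 15 min RT preincubation of 5 nM furin with compounds in HEPES pH 7.0 buffer with CaCl2 and Triton X-100. Percent inhibition was fitted to a 4-parameter Hill curve.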
# [7] = Vero cells viability qHTS for Zika virus inhibitors (AID 1347167)
# Method in brief: (§1)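 Cells seeded at 2.5 x 10^5 cells/mL in DMEM with 4% FBS and attached overnight at 37 degrees C, then exposed to compound for 24 to 48 hours. Viability read as ATP content by CellTiter Glo luminescence.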
# [8] = Tertiary RLuc qRT-PCR qHTS assay for Zika virus inhibitors (AID 1347169); further: potency means the concentration at half of the fitted maximal effect; nearly all actives have a fitted effect of over 55% in size
# Method in brief: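 Inhibition of ZIKV-RLuc replication in Vero cells, read as Renilla luminescence 1-1.5 hrs after live-cell substrate addition, following 48-72 hrs infection at MOI 1-2 in presence of compound.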
# [9] = tested on: Zika virus NS2B-NS3 protease (linked construct); test: Confirmatory screen NINDS AMC qHTS for Zika virus inhibitors (AID 1347152); further: potency means the concentration at half of the fitted maximal effect; nearly all actives have a fitted effect of over 70% in size
# Method in brief: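 Concentration-response confirmation used the NINDS linked protease (NS2B hydrophilic domain joined to NS3 protease domain), 1 nM, with a 15-min compound preincubation. Substrate, Nle-KRR-AMC at 10 microM, was read by UV fluorescence before and after 15 min.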
# [10] = tested on: Zika virus NS2B-NS3 protease (unlinked complex); test: Confirmatory screen GU AMC qHTS for Zika virus inhibitors (AID 1347153)
# Method in brief: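 Unlinked enzyme 25 nM, Tris pH 8.0/0.01% Tween 20; cpd 15 min RT, dark; + AMC substrate 10 µM (Km 18.3 µM); 340/450 nm read at t0 and 15 min; % inhibition → 4-param fit.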
# [11] = Confirmatory screen NINDS Rhodamine qHTS for Zika virus inhibitors (AID 1347161); further: potency means the concentration at half of the fitted maximal effect; nearly all actives have a fitted effect of over 60% in size
# Method in brief: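 qHTS dose-response: 25 nM linked protease, pH 8.0 Tris/Tween buffer, cpd titration, 15 min RT preinc, 1.5 microM Rhod110 peptide, 15 min reaction (~15% conversion), Ex480/Em540; 4-parameter Hill fit.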
# [12] = tested on: Zika virus NS2B-NS3 protease (linked construct); test: 384 well plate NINDS Rhodamine confirmatory qHTS for Zika virus inhibitors (AID 1347164); further: potency means the concentration at half of the fitted maximal effect; nearly all actives have a fitted effect of over 65% in size
# Method in brief: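 Cleavage of Ac-LKRR-Rhodamine 110 (10 microM final) by linked protease (final 5, 30 or 60 nM) was followed as fluorescence at 485/538 nm after 25 min, room temperature, dark. Compounds preincubated ~15 min.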
# [13] = HepG2 cells viability qHTS for Zika virus inhibitors (AID 1347168); further: potency means the concentration at half of the fitted maximal effect
# Method in brief: as §1
# [14] = Primary qHTS for small molecule stabilizers of the endoplasmic reticulum resident proteome: Secreted ER Calcium Modulated Protein (SERCaMP) assay (AID 1508630)
# Method in brief: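 GLuc-SERCaMP-expressing SH-SY5Y cells, pretreated 16 h with compound, are challenged with thapsigargin to empty ER calcium stores; after 4 h, coelenterazine is added directly to the medium and luminescence is imaged.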
smiles,measurement,setting,value
C/C=C/CC(C)C(O)C1C(=O)NC(CC)C(=O)N(C)CC(=O)N(C)C(CC(C)C)C(=O)NC(C(C)C)C(=O)N(C)C(CC(C)C)C(=O)NC(C)C(=O)NC(C)C(=O)N(C)C(CC(C)C)C(=O)N(C)C(CC(C)C)C(=O)N(C)C(C(C)C)C(=O)N1C (centres undefined),Potency,[1],inactive
same,outcome,[2],inactive
O=C(/C=C/c1ccc(Cl)cc1)N[C@@]12CCC(=O)[C@@H]3Oc4c(O)ccc5c4[C@@]31CCN(CC1CC1)C2C5,Potency,[3],inactive
Nc1ccc(N=Nc2ccc(-c3ccc(N=Nc4c(S(=O)(=O)O)cc5cc(S(=O)(=O)O)c(N=Nc6ccccc6)c(O)c5c4N)cc3)cc2)c(N)c1,Potency,[1],inactive
Cc1c(C(=O)c2cccc3ccccc23)c2cccc3c2n1[C@@H](CN1CCOCC1)CO3,Potency,[3],inactive
CC(C)C[C@H](NC(=O)[C@H](Cc1ccccc1)NC(=O)CNC(=O)[C@H](CS)N(C(=O)[C@@H](N)Cc1ccc(O)cc1)C(C)(C)C)C(=O)N([C@H](C(=O)O)[C@H](C)O)C(C)(C)C (HELM PEPTIDE1{Y.[CC(C)(C)N([C@@H](CS)C(=O)[*:2])[*:1]].G.F.L.[C[C@H](O)[C@@H](C(=O)O)N(C(C)(C)C)[*:1]]}$$$$V2.0),"activity change, negative = inhibition",[3],12.2% [at 6.83 µM]
COC1C(O)C(C)O[C@@H](OC2CC[C@@]3(C)C4CC[C@]5(C)C(C6=CC(=O)OC6)CC[C@@]5(O)C4CC[C@@H]3C2)C1O (some centres undefined),Potency,[4],inactive
same,Potency,[5],inactive
same,Potency,[6],inactive
same,Potency,Furin (Homo sapiens),inactive
same,Potency,[7],inactive
same,Potency,[8],0.0658 µM (active)
CNc1ccc2oc(C[C@@H]3OC4(CC[C@@H]3C)O[C@H]([C@@H](C)C(=O)c3ccc[nH]3)[C@H](C)C[C@H]4C)nc2c1C(=O)O (some centres undefined),Potency,Furin (Homo sapiens),21.5 µM (active)
same,Potency,[9],19.2 µM (active)
same,Potency,[10],24.1 µM (active)
same,Potency,[11],9.87 µM (active)
same,Potency,[12],44.7 µM (active)
same,Potency,[13],26.2 µM (active)
same,Potency,[14],inactive
